# Test results from paper PMC8384837, “Expanding the binding specificity for RNA recognition by a PUF domain”.
# Residue numbers refer to the chain shown, from its start.
# How the values were obtained:
# Test in all cases: yeast three-hybrid, YBZ-1, SC-Leu-His + 0.5 mM 3-AT, 4 days
# Details in all cases: tags: N-Gal4 AD-HA kept; label: inside an RPR1-promoter hybrid RNA with tandem MS2 sites; ssRNA
# PUM1 PUF domain R7-DHV = PUM1 PUF domain R7-DHV (Homo sapiens, UniProt Q14671 828-1176, S1079D;N1080H;E1083V)
# Method in brief: (§1)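 Pumilio-1 PUF domain libraries, randomized (NNK) at the three base-contacting residues of each repeat, were co-expressed with matching RNA elements from a centromeric plasmid in strain YBZ-1 (LexA–MS2 coat fusion, HIS3 reporter). Transformants were plated on SC-Leu (input) and SC-Leu-His + 0.5 mM 3-AT (selection) for four days, and repeat regions were PCR-amplified and Illumina-sequenced. The interaction score is the log2 change in variant frequency from input to selection, with pseudocount 1 where absent.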
# PUM1 PUF domain R3-GHF = PUM1 PUF domain R3-GHF (Homo sapiens, UniProt Q14671 828-1176, C935G;R936H;Q939F)
# Method in brief: as §1
# PUM1 PUF domain R6-LWG = biological target: T1, PUM1 PUF domain R6-LWG (Homo sapiens, UniProt Q14671 828-1176, N1043L;Y1044W;Q1047G)
# T1 sequence: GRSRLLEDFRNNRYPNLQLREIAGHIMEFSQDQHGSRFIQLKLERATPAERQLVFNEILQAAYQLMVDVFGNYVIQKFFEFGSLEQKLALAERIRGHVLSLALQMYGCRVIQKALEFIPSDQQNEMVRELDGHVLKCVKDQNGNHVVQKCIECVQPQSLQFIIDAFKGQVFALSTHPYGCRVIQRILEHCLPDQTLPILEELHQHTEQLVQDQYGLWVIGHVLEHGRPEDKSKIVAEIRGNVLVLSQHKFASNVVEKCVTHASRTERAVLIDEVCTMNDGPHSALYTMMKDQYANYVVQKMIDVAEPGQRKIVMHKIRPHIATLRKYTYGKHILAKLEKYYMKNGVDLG
# Method in brief: as §1
# PUM1 PUF domain R6-QYS = biological target: T2, PUM1 PUF domain R6-QYS (Homo sapiens, UniProt Q14671 828-1176, N1043Q;Q1047S)
# T2 sequence: T1 sequence with L216Q, W217Y, G220S
# Method in brief: as §1
# PUM1 PUF domain R4-SLS = PUM1 PUF domain R4-SLS (Homo sapiens, UniProt Q14671 828-1176, N971S;H972L;Q975S)
# Method in brief: as §1
# PUM1 PUF domain R5-MRV = PUM1 PUF domain R5-MRV (Homo sapiens, UniProt Q14671 828-1176, C1007M;Q1011V)
# Method in brief: as §1
# PUM1 PUF domain R4-PWG = PUM1 PUF domain R4-PWG (Homo sapiens, UniProt Q14671 828-1176, N971P;H972W;Q975G)
# Method in brief: as §1
# PUM1 PUF domain R5-NAV = PUM1 PUF domain R5-NAV (Homo sapiens, UniProt Q14671 828-1176, C1007N;R1008A;Q1011V)
# Method in brief: as §1
# PUM1 PUF domain R5-EGE = PUM1 PUF domain R5-EGE (Homo sapiens, UniProt Q14671 828-1176, C1007E;R1008G;Q1011E)
# Method in brief: as §1
# PUM1 PUF domain R4-LFW = PUM1 PUF domain R4-LFW (Homo sapiens, UniProt Q14671 828-1176, N971L;H972F;Q975W)
# Method in brief: as §1
sequence,measurement,setting,value
GGCUAGAACUAGUGGAUCCCCCGGCGCCCGGCGGCUCGAGCCCGGGUAAGUUUAAAUAGUCUGCAUGCCGCCGGGCGCCAUGCCUGCAGGUCGACUCUAGAAAACAUG,binding signal,PUM1 PUF domain R7-DHV,5.24 log2 enrichment (interaction score)
GGCUAGAACUAGUGGAUCCCCCGGCGCCCGGCGGCUCGAGCCCGGGUAAGUGUAAUUAGUCUGCAUGCCGCCGGGCGCCAUGCCUGCAGGUCGACUCUAGAAAACAUG,binding signal,PUM1 PUF domain R3-GHF,2.21 log2 enrichment (interaction score)
GGCUAGAACUAGUGGAUCCCCCGGCGCCCGGCGGCUCGAGCCCGGGUAAGUGUAAAUAGUCUGCAUGCCGCCGGGCGCCAUGCCUGCAGGUCGACUCUAGAAAACAUG,binding signal,PUM1 PUF domain R6-LWG,6.16 log2 enrichment (interaction score)
same,binding signal,PUM1 PUF domain R6-QYS,3.68 log2 enrichment (interaction score)
same,binding signal,PUM1 PUF domain R4-SLS,2.39 log2 enrichment (interaction score)
same,binding signal,PUM1 PUF domain R5-MRV,1.85 log2 enrichment (interaction score)
same,binding signal,PUM1 PUF domain R4-PWG,5.84 log2 enrichment (interaction score)
GGCUAGAACUAGUGGAUCCCCCGGCGCCCGGCGGCUCGAGCCCGGGUAAGUGUUAAUAGUCUGCAUGCCGCCGGGCGCCAUGCCUGCAGGUCGACUCUAGAAAACAUG,binding signal,PUM1 PUF domain R5-NAV,2.55 log2 enrichment (interaction score)
same,binding signal,PUM1 PUF domain R5-MRV,2.34 log2 enrichment (interaction score)
GGCUAGAACUAGUGGAUCCCCCGGCGCCCGGCGGCUCGAGCCCGGGUAAGUGUGAAUAGUCUGCAUGCCGCCGGGCGCCAUGCCUGCAGGUCGACUCUAGAAAACAUG,binding signal,PUM1 PUF domain R5-NAV,1.26 log2 enrichment (interaction score)
same,binding signal,PUM1 PUF domain R5-EGE,2.78 log2 enrichment (interaction score)
same,binding signal,PUM1 PUF domain R5-MRV,2.45 log2 enrichment (interaction score)
GGCUAGAACUAGUGGAUCCCCCGGCGCCCGGCGGCUCGAGCCCGGGUAAGUGUAUAUAGUCUGCAUGCCGCCGGGCGCCAUGCCUGCAGGUCGACUCUAGAAAACAUG,binding signal,PUM1 PUF domain R4-LFW,3.89 log2 enrichment (interaction score)
same,binding signal,PUM1 PUF domain R4-PWG,6.71 log2 enrichment (interaction score)
GGCUAGAACUAGUGGAUCCCCCGGCGCCCGGCGGCUCGAGCCCGGGUAAGUGUACAUAGUCUGCAUGCCGCCGGGCGCCAUGCCUGCAGGUCGACUCUAGAAAACAUG,binding signal,PUM1 PUF domain R4-PWG,5.43 log2 enrichment (interaction score)
